In the library only some 4.5% were active in any assay of this set; here they are far more common.
Mdm2 MdmX PPI: inhibitors of human Mdm2-MdmX association, primary screen, cell-based, luminescence, split luciferase, SaOS-2, uHTS; 330,000 compounds, 3% hits; SaOS-2 split-luciferase Mdm2/MdmX complementation; inhibition, % at 8 µM; AID 485346, 2010;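 active = inhibition of at least 50% at 8 µM in the primary screen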
Target sequence (O15151 whole entry, looked up): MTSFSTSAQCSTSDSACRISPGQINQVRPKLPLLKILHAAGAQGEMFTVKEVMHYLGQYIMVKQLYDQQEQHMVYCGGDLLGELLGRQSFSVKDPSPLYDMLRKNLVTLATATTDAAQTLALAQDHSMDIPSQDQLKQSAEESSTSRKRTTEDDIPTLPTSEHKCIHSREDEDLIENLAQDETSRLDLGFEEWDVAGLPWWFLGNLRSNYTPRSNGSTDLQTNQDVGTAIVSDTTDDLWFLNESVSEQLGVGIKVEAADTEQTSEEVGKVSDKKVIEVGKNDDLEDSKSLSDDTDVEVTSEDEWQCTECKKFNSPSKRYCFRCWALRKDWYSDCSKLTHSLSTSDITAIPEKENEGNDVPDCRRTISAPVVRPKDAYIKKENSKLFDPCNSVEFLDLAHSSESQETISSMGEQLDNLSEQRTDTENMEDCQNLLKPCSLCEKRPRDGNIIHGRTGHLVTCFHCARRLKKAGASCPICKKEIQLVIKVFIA
Target sequence (Q00987 whole entry, looked up): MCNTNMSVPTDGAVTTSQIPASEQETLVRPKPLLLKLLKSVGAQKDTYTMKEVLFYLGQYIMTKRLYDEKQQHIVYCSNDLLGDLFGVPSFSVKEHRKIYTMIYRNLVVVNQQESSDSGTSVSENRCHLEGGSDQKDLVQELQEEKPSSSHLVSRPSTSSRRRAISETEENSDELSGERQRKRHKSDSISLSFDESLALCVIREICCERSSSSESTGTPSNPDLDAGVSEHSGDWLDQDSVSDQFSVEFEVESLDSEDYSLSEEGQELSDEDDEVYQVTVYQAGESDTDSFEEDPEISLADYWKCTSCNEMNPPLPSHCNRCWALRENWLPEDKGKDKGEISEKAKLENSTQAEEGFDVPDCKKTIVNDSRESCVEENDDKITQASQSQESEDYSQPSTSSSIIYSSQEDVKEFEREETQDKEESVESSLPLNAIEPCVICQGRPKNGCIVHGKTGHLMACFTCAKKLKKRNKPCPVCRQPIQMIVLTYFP
697 NFkB inh: inhibitors of PMA/ionomycin-induced NF-kB reporter, 697 cells, primary screen, B-cell NF-kB inhibitor project, cell-based, luminescence, uHTS | 697 B-cell NF-kB luciferase reporter, 16 h | inhibition, % at 4 µM | 330,000 compounds, 0.33% hits | AID 435022, 2010; in the data active = inhibition above about 35%
Gli-Sufu antag: Gli-Sufu pathway antagonists, primary screen, luciferase luminescence, Sufu-KO-LIGHT cells, uHTS; Sufu-KO-LIGHT fibroblasts, Gli luciferase reporter luminescence; inhibition, % at 5 µM; 340,000 compounds, 0.74% hits; AID 588413, 2011;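 active = inhibition above about 55%, limit read from the data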
aSyn 5UTR inh: MLPCN primary screen, SNCA 5' untranslated region; AID 1813, 2009; alpha-synuclein 5'UTR reporter, inhibitor activity; 300,000 compounds, 0.82% hits; inhibition, % (tested at 7.5 µM); in the data active = inhibition above about 60%; inconclusive = no clear call, values can overlap the other calls;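 also: H4 neuroglioblastoma cells stably carrying SNCA 5'UTR luciferase fusion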
CSC inhib: cancer stem cell viability inhibitors, primary screen, luminescence | inhibition, % at 7.5 µM | 300,000 compounds, 1.1% hits | AID 2717, 2010 | cancer stem cell-like cells viability; in the data active = inhibition above about 75%; inconclusive = no clear call, values can overlap the other calls; tested in HMLE shEcad cells
Jurkat NFkB inh: inhibitors of induced NF-kB luciferase reporter, primary screen, TCR NF-kB activation inhibitor project, cell-based, luminescence, uHTS | Jurkat, PMA/ionomycin-induced NF-kB luciferase reporter | inhibition, % at 4 µM | 330,000 compounds, 0.53% hits | AID 435003, 2010; in the data active = inhibition above about 50%
Jurkat NFkB conf: PMA/ionomycin-induced NF-kB reporter inhibitors, Jurkat retest, confirmation, T-cell NF-kB inhibitor project, cell-based, luminescence, single concentration; shares compounds with Jurkat NFkB inh; Jurkat NF-kB luciferase, 16 h; inhibition, % at 4 µM; 2,700 compounds, 27% hits; AID 435020, 2010;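 active = inhibition reaching about 45% at 4 µM in either replicate, limit read from the data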
697 NFkB conf: PMA/ionomycin-induced NF-kB reporter inhibitors, 697 retest, confirmation, B-cell NF-kB inhibitor project, cell-based, luminescence, single concentration. shares compounds with 697 NFkB inh. 697 B-cell NF-kB luciferase, 16 h. inhibition, % at 4 µM. 2,000 compounds, 35% hits; in the data active = inhibition mostly above about 28%, no sharp cut-off; inactive = mostly below about 22%
Mdm2 MdmX conf: Mdm2-MdmX complex disruptors, retested hits, confirmation, luminescence, single concentration; inhibition, % at 8 µM; AID 489028, 2010; 10,000 compounds, 55% hits; shares compounds with Mdm2 MdmX PPI; Mdm2-MdmX binding, luminescent assay; in the data active = inhibition above about 40%
Full FLuc ctr: full-length luciferase signal inhibition, confirmation, counter-screen for Mdm2/MdmX interaction inhibitor project, cell-based, single concentration, SaOS-2. shares compounds with Mdm2 MdmX PPI. SaOS-2 full-length luciferase counterscreen, luminescence. inhibition, % at 8 µM. 6,200 compounds, 77% hits;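 active = mean inhibition at 8 µM reaching about 37%, which flags the compound as non-specific, limit read from the data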;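 also: p53-null SaOS-2 cells with luciferase driven by a doxycycline-inducible promoter; compound on cells about two nights before reading with doxycycline added after day one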
Gli antag conf: Gli-SUFU pathway antagonists, confirmation, single concentration, luciferase luminescence, Sufu-KO-LIGHT cells. Gli luciferase reporter. shares compounds with Gli-Sufu antag. 2,500 compounds, 40% hits. inhibition, % at 5 µM;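 active = mean inhibition at 5 µM reaching about 45%, limit read from the data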
Gli cytotox: cytotoxicity in Sufu-KO-LIGHT cells, confirmation, cytotoxicity control for Gli-SUFU antagonist project, cell-based, ATP luminescence, single concentration. shares compounds with Gli-Sufu antag. cytotoxicity, % at 5 µM. 2,500 compounds, 32% hits;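 active = mean cytotoxicity at 5 µM above about 25%, limit read from the data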;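 also: cells exposed to compound overnight for roughly 16 to 18 hours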
Wnt3a cs: Wnt3a reporter signal inhibition, confirmation, counter-screen for Gli-SUFU antagonist project, Wnt-LIGHT cells, luminescence, single concentration; shares compounds with Gli-Sufu antag; Wnt3a-driven luciferase reporter; inhibition, % at 6.25 µM; 2,500 compounds, 20% hits; AID 651995, 2013;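 active = mean inhibition above about 25%, limit read from the data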
Hits are given with their value; n = inactive; u = inconclusive; x = no result shown.

SMILES	Mdm2 MdmX PPI	697 NFkB inh	Gli-Sufu antag	aSyn 5UTR inh	CSC inhib	Jurkat NFkB inh	Jurkat NFkB conf	Gli antag conf	Gli cytotox	Wnt3a cs	others
CC(=O)Nc1ccc(/C=C/c2nc3ccccc3o2)cc1	n	n	n	n	x	n	n	x	x	x
Cc1[nH]c2ccccc2c1/C=N/NC(=O)c1cc(-c2ccncc2)nc2ccccc12	59.4	n	n	n	n	55.7	n	x	x	x	Mdm2 MdmX conf=68.8;Full FLuc ctr=52.1
CC(=O)N1CCCc2cc(S(=O)(=O)N3CCCC(C(=O)NCc4ccccc4)C3)ccc21 (stereo not drawn)	n	n	n	n	n	n	x	n	n	n
Clc1ccc(/C=C/c2nc3ccccc3[nH]2)cc1	n	n	n	u	76	n	n	x	x	x	697 NFkB conf=n
N#Cc1ccc(-c2cccs2)nc1SCc1cccnc1	n	n	60.4	90.3	n	65.6	n	n	55.4	n
COC(=O)CSc1nc2ccc(C)cc2cc1C#N	n	n	n	n	n	n	n	x	x	x
O=c1[nH]c(/C=C2\C=Nc3ccccc32)c(O)n1Cc1ccccc1F	n	n	56.2	n	n	84.0	n	65.3	26.7	n
O=S(=O)(c1ccc2c(c1)OCCO2)N1CCN(c2ncnc3sccc23)CC1	n	n	64.0	n	n	51.5	54.0	60.6	48.1	n
O=C(N/N=C/c1ccccn1)c1cc(-c2ccc(Br)cc2)nc2ccccc12	83.8	n	72.3	n	n	54.3	n	x	x	x	Mdm2 MdmX conf=n;Full FLuc ctr=46.4
Cc1nn(C)c(C)c1CN(Cc1nc(CCC(C)C)no1)C(C)C	n	n	79.0	n	n	52.6	50.7	72.8	26.1	50.7
CCOC(=O)c1cc([N+](=O)[O-])sc1NC(=O)c1ccc(S(=O)(=O)N2CC3(C)CC2CC(C)(C)C3)cc1 (stereo not drawn)	95.1	n	71.0	u	n	57.1	n	82.0	26.8	50.3	Mdm2 MdmX conf=51.1;Full FLuc ctr=57.2
Cc1cc(C)c(OCC(O)CN2CCN(c3ccccn3)CC2)c(C)c1 (stereo not drawn)	n	n	n	n	n	n	x	x	x	x
N#Cc1ccc(CN2CCN(C(=O)C3CC(=O)N(c4ccccc4F)C3)CC2)cc1 (stereo not drawn)	n	n	n	x	n	n	x	x	x	x
N#CC(=C(O)COC(=O)CCC1CCCCC1)c1nc2ccccc2[nH]1	x	x	n	x	x	x	x	x	x	x
CC(C)(C)C(=O)Nc1ccc(N=Nc2ccccc2)cc1	71.1	n	63.7	79.4	n	n	n	54.5	60.4	82.3	697 NFkB conf=n;Mdm2 MdmX conf=73.2;Full FLuc ctr=136.4
COc1cc(C2C(C#N)=C(N)Oc3cc4c(cc32)OCO4)cc(OC)c1OC (stereo not drawn)	80.7	n	57.9	111.3	n	77.0	n	55.9	51.0	n	Mdm2 MdmX conf=67.7;Full FLuc ctr=126.1
Cc1cc(C)nc(SCC(=O)Nc2ccnc3ccccc23)n1	n	n	64.4	n	n	63.9	64.7	66.7	n	41.0
COC(=O)c1ccc(C(=O)NC2CCCc3c2cnn3-c2cc(F)cc(F)c2)nc1 (stereo not drawn)	57.8	n	n	n	n	52.0	n	x	x	x	Mdm2 MdmX conf=50.0;Full FLuc ctr=57.1
CCCOc1ccc(-c2cc3onc(-c4ccccc4)c3c(=O)n2C)cc1	n	n	n	x	n	n	x	x	x	x	697 NFkB conf=n
CCn1cc(C(=O)NC2CCCc3c2cnn3-c2cccc(C)c2C)cn1 (stereo not drawn)	84.0	n	x	n	n	73.8	66.2	x	x	x	Mdm2 MdmX conf=92.5;Full FLuc ctr=36.8
C=CCNc1nnc(Sc2ncccc2[N+](=O)[O-])s1	n	n	n	n	n	n	x	x	x	x
O=C(Nc1ccc(-c2nc3ccccc3s2)c(OC(=O)c2ccccc2)c1)c1ccccc1	n	n	n	n	n	n	n	x	x	x
C=CCn1c(C)cc(C(=O)CSc2nc3ccccc3[nH]2)c1C	n	n	n	u	n	n	x	x	x	x	697 NFkB conf=n
O=C(Nc1ccccc1)C(=O)c1c[nH]c2ccccc12	n	n	n	n	n	n	n	x	x	x	697 NFkB conf=n
O=C(c1ccc(Cl)cc1)c1cc([N+](=O)[O-])ccc1N1CCOCC1	64.6	n	n	117.6	n	69.9	n	51.1	47.0	n	Mdm2 MdmX conf=51.7;Full FLuc ctr=80.6
SMILES	Mdm2 MdmX PPI	697 NFkB inh	Gli-Sufu antag	aSyn 5UTR inh	CSC inhib	Jurkat NFkB inh	Jurkat NFkB conf	Gli antag conf	Gli cytotox	Wnt3a cs	others
Nc1cccc2c1C(=O)N(CCOc1ccccc1F)C2=O	n	n	n	n	n	n	n	x	x	x	697 NFkB conf=n
Cc1ccccc1Cn1cc(NC(=O)CCCn2nc([N+](=O)[O-])cc2C)cn1	n	n	n	n	n	n	x	x	x	x
CC(C)CNC(=O)c1cccc(NC(=O)CCc2ccccc2)c1	n	n	n	n	n	n	x	x	x	x
COC(=O)c1ccc(C(=O)NC2CCCc3c2cnn3-c2ccc(C)c(C)c2)cc1 (stereo not drawn)	59.9	n	n	104.5	n	59.7	59.0	x	x	x	Mdm2 MdmX conf=72.3;Full FLuc ctr=59.1
O=C(Nc1ccc(Br)cc1)c1ccc2c(c1)OCO2	n	n	n	n	n	n	n	x	x	x
Cc1ccc(NC(=O)CN(C)C(=O)c2cc(-c3cccs3)nn2-c2ccccc2)cc1	n	n	n	x	x	n	x	x	x	x
Cc1ccc(NC(=O)c2noc(C(C)C)c2[N+](=O)[O-])cc1	n	n	n	n	n	n	x	x	x	x

From PubChem BioAssay
